Screening results: PubChem, The Scripps Research Institute Molecular Screening Center
TEAD-YAP block: TEAD-YAP interaction inhibition; HEK-TIYL cells, TEAD-Gal4/YAP UAS-luciferase luminescence; inhibition, % at 9.12 µM; 1.4% of 640,000 active; in the data active = inhibition above about 32%
FBW7 activator: human FBW7 E3 ligase activation, primary screen; Q969H0; AlphaScreen FBW7–phospho-cyclin E peptide binding, activator screen; normalized activity (activation), % at 26.1 µM; 0.13% of 650,000 active; in the data active = normalized activity above about 1.9%;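 also: purified mutant Fbw7 with reduced substrate affinity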
MITF inh: inhibitors of human MITF; O75030; AlphaScreen MITF homodimerization, bead proximity signal; inhibition, % at 2.6 µM; 0.91% of 650,000 active; AID 1259374; in the data active = inhibition above about 50%
Target sequence (O75030 whole entry, looked up): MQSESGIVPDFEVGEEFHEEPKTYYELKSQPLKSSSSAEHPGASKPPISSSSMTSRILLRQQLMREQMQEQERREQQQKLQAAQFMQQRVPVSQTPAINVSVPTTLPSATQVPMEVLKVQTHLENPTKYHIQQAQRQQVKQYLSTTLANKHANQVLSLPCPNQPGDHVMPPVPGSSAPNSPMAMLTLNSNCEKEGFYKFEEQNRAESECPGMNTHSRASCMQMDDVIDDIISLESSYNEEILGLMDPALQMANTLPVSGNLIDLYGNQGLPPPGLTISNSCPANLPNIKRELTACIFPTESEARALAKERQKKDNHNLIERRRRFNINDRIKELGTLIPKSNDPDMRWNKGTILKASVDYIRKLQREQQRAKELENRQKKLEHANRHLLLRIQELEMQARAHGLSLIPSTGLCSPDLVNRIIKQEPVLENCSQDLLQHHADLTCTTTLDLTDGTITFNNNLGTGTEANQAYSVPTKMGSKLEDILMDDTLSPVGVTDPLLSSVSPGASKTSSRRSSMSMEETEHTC
GPR151 ag: activators of human GPR151; Q8TDV0; PathHunter beta-arrestin GPR151 cells, luminescence; activation, % at 11.2 µM; 1% of 650,000 active; AID 1508602; in the data active = activation above about 4.9%
MITF confirm: confirmation of human MITF inhibitors; inhibition, % at 2.6 µM; shares compounds with MITF inh; AlphaScreen MITF homodimerization, biotin/His-MITF beads; 16% of 4,700 active; AID 1259372;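 active = inhibition above a cutoff derived from the DMSO control wells, cut at about 28% in these data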;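 also: inhibitors lower the bead chemiluminescence by keeping MITF from dimerizing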
AS interf ctr: optically interferes with AlphaScreen signal | inhibition, % at 2.6 µM | LysRS AlphaScreen counterscreen, signal interference, triplicate | shares compounds with MITF inh | 7.6% of 4,700 active;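 active = inhibition above a cutoff derived from the DMSO control wells, cut at about 30% in these data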
Of the large screens only hits and unclear results are named; the others gave an inactive call (follow-up assays come after a bar, where shown). Sampled rows, rich in hits. Any-hit rate of the full collection: about 3.4%.

CC1CCN(S(=O)(=O)c2ccc(NC(=O)Cc3ccccc3[N+](=O)[O-])cc2)CC1	none
CN1CCN(CC(O)Cn2cc(/C=N/O)c3ccccc32)CC1 (stereo not drawn)	MITF inh 58.9 | MITF confirm inactive | AS interf ctr inactive
CC1=C(C(=O)OC2CCCC2)C(c2ccc(F)cc2)NC(=O)N1 (stereo not drawn)	none
CCOC(=O)C1=C(O)CSC1=NC(=O)c1ccc(OC)cc1	MITF inh 52 | MITF confirm inactive | AS interf ctr inactive
O=C(Nc1ccc(N2CCOCC2)cc1)c1ccnc(NCCN2CCOCC2)c1	none
c1ccc(-c2ccccc2OCCN2CCNCC2)cc1	MITF inh 66.0 | MITF confirm inactive | AS interf ctr inactive
COc1cc(CN(C)CCN(C)C)cc([N+](=O)[O-])c1O	MITF inh 56 | MITF confirm inactive | AS interf ctr inactive
Cc1cc(C)nc(/N=C(/NC(=O)c2ccc(Cl)cc2)Nc2ccccc2)n1	none
CCC(=O)n1c(=O)oc2ccc(Cl)cc21	none
c1ccc2c(CN3CCN(Cc4c[nH]c5ccccc45)CC3)cccc2c1	MITF inh 74 | MITF confirm inactive | AS interf ctr inactive
CCCc1nnc(SCC(=O)Nc2nc3ccccc3s2)n1C	none
O=C(/C=C/Nc1cccc2cccnc12)c1ccccc1	none
CN1CCN(CCOCCOc2ccc(Cl)c(Cl)c2)CC1	MITF inh 57 | MITF confirm inactive | AS interf ctr inactive
CN(Cc1ccccc1F)S(=O)(=O)c1ccc2ccccc2c1	none
O=C(Nc1ccccc1C(=O)NCCO)c1ccco1	none
O=C(Cc1cccs1)N1CCC(Cn2cnc3ccccc32)CC1	MITF inh 65 | MITF confirm inactive | AS interf ctr inactive
O=C(NC(=S)Nc1ccc(Cl)c(-c2nc3ccccc3s2)c1)c1cccnc1	none
O=C(O)c1cccc(N/N=C/c2ccccn2)c1	none
Cc1cccc(C)c1OCCOCCN1CCN(C)CC1	MITF inh 64 | MITF confirm inactive | AS interf ctr inactive
O=C(c1cccc2ccccc12)N1CCN(Cc2cccc([N+](=O)[O-])c2)CC1	MITF inh 76 | MITF confirm inactive | AS interf ctr inactive
Cc1cc(=O)oc2cc(OCC(O)CNCc3ccco3)ccc12 (stereo not drawn)	none
Clc1cccc(CN2CCN(CC3CC4C=CC3C4)CC2)c1 (stereo not drawn)	MITF inh 74 | MITF confirm inactive | AS interf ctr inactive
O=C(NCC(c1ccsc1)N1CCCCCC1)c1c(F)cccc1F (stereo not drawn)	MITF inh 84 | MITF confirm inactive | AS interf ctr inactive
O=S(=O)(c1ccccc1)N1CCN(Cc2ccccc2Br)CC1	MITF inh 73 | MITF confirm inactive | AS interf ctr inactive
CCCN1CCC(N2CCN(c3ccc([N+](=O)[O-])cc3)CC2)CC1	MITF inh 55 | MITF confirm inactive | AS interf ctr inactive
CCOc1ccc(/C=C2/C(=O)NC(=O)N(Cc3ccc(F)cc3)C2=O)cc1	none
CC(C)=CCCC(C)N1CCC(=O)N(Cc2cccnc2)CC1 (stereo not drawn)	none
CCOC(=O)c1cnc2ccccc2c1Nc1ccc(C)c(C)c1	MITF inh 54.4 | MITF confirm inactive | AS interf ctr inactive
O=C(c1ccccc1F)N1CCN(Cc2cccc(F)c2)CC1	MITF inh 54 | MITF confirm inactive | AS interf ctr inactive
CCc1ccc(CN2CCN(S(=O)(=O)CC)CC2)cc1	MITF inh 51.4 | MITF confirm inactive | AS interf ctr inactive
Cc1[nH]n(-c2cccc(Cl)c2)c(=O)c1C=NCCN=Cc1c(C)[nH]n(-c2cccc(Cl)c2)c1=O	none
CN(C)S(=O)(=O)Nc1ccc(N2CCC(NCCc3cccs3)CC2)cc1	MITF inh 63 | MITF confirm inactive | AS interf ctr inactive
CCCCCc1ccc(-c2ccc(C(=O)Oc3ccc(CC)cc3)cc2)nc1	none
COc1ccc(C(=O)N2CCN(Cc3cccc(Br)c3)CC2)cc1	MITF inh 51 | MITF confirm inactive | AS interf ctr inactive
CC1CCCCC1NC(=O)CNC(=S)N(Cc1cccs1)C1CCCCC1 (stereo not drawn)	none
CCCNC(=O)c1ccc([N+](=O)[O-])cc1Cl	none
Cc1ccc(C(=O)Nc2nnc(C(C)(C)C)s2)cc1C	none
CC1CCC(=NNC(=O)c2ccc(Cl)cc2)CC1 (stereo not drawn)	none
COc1ccc(C2SCCN2S(=O)(=O)c2ccc(NC(C)=O)cc2)cc1 (stereo not drawn)	none
COc1ccc(N2CC(CNC(=O)Cc3ccc(F)cc3)CC2=O)cc1 (stereo not drawn)	MITF inh 55.0 | MITF confirm inactive | AS interf ctr inactive
CCN1CCN(CCOc2ccc(Br)cc2C)CC1	MITF inh 57.5 | MITF confirm inactive | AS interf ctr inactive
CCn1nnc(NC(=O)c2ccccc2)n1	MITF inh 58 | MITF confirm inactive | AS interf ctr inactive
O=C1CNS(=O)(=O)c2ccccc2N1	MITF inh 59 | MITF confirm inactive | AS interf ctr inactive
COc1ccc(Cl)cc1NC(=O)CN1CCC2(CC1)NC(=O)N(C)C2=O	none
COc1ccccc1CNC(=O)c1ncoc1-c1ccccc1C(F)(F)F	none
CCc1ccc(CN2CCN(S(=O)(=O)c3ccccc3)CC2)cc1	MITF inh 55.2 | MITF confirm inactive | AS interf ctr inactive
Cc1ccccc1NC(=O)C1(N(Cc2ccccc2)C(=O)Cc2nc(N)n[nH]2)CCCCC1	MITF inh 79 | MITF confirm 101 | AS interf ctr 101
CN1CCN(NC(=O)c2cc3c(s2)CCCC3)CC1	none
CCOc1ccc(S(=O)(=O)NNC(=S)NCc2ccc(Cl)cc2)cc1	none
Cc1cc2nc(-c3ccc(SCC(=O)N(C)C)nc3)[nH]c2cc1C	none
COC(=O)c1ccc(NC(=O)CN2CCN(CC#N)CC2)cc1	MITF inh 71 | MITF confirm inactive | AS interf ctr inactive
CCOC(=O)C1CCCCN1Cc1ccccc1C(F)(F)F (stereo not drawn)	MITF inh 53 | MITF confirm inactive | AS interf ctr inactive
CCN1CCN(CCOc2ccc(Cl)cc2Br)CC1	MITF inh 56.6 | MITF confirm inactive | AS interf ctr inactive
Cc1c(Cl)cccc1S(=O)(=O)N1CCC(n2nnc3ccccc32)CC1	none
CN(C)CCCN(CCCN(C)C)Cc1cccc(C(F)(F)F)c1	MITF inh 56.7 | MITF confirm inactive | AS interf ctr inactive
COc1ccc(-n2cc(-c3ccccc3)nc2SCC(=O)Nc2ccc(Cl)cc2)cc1	none
Cc1cc(N)n(C(=O)CSc2nc3ccccc3c(=O)n2Cc2cccs2)n1	none
O=C(Nc1nc2c(s1)CCC2C(=O)NCCCc1ccccc1)c1ccc(F)cc1 (stereo not drawn)	MITF inh 80 | MITF confirm inactive | AS interf ctr inactive
Cc1ccn2cc(CCNC(=O)c3cccc4ccccc34)nc2c1	none
CC(C(=O)NCCn1nc(-c2cccs2)oc1=O)c1n[nH]c(=O)c2ccccc12 (stereo not drawn)	none
CC(C)(C)c1cc(Cl)ccc1OCCCN1CCNCC1	MITF inh 76.1 | MITF confirm inactive | AS interf ctr inactive
